# An excerpt weighted towards active compounds, which were near 13% of everything screened.
# HCMV inh: human cytomegalovirus inhibition; actives 4.5% (n = 410,000); HFF cells, HCMV-luciferase reporter, 72 h; stronger effect = lower value; activity change, negative = inhibition, % at 57.5 µM; in the data active = activity change below about -60%; inconclusive = no clear call, values can overlap the other calls; inactive = above about -39%
#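 Compounds were evaluated in HFFs infected with an HCMV luciferase reporter virus (MOI 1 PFU/cell). Luciferase in lysates collected 72 h post infection served as the replication measure.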
# HCV inhibitor: HCV inhibition; Huh7.5.1 HCVcc-Cre infection, luciferase reporter, 44 h; Potency, µM (titrated, usually from 41.8 µM), for the others: top-dose activity change, negative = inhibition, most hits filed as inhibitors; actives 3.4% (n = 340,000); AID 651820; note: potency is the fitted concentration of half-maximal effect
#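 Cells seeded at 1,000/well and cultured 4 h, then compounds added followed by HCVcc-Cre virus (~0.5 moi). After 44 h further culture, luciferase substrate was added, plates held 15 min at room temperature, and luminescence read for 15 sec.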
# Pf growth 48h: inhibits P. falciparum growth in the first generation, 48 h; P. falciparum luciferase growth in erythrocytes, 48 h; Potency, µM (highest dose often 28.7 µM), for inactives: at the top dose activity change, negative = inhibition, most hits filed as inhibitors; actives 5.9% (n = 310,000); note: potency is the fitted concentration of half-maximal effect
#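 Compounds are pin-transferred into medium, infected erythrocytes (2% hematocrit, 0.1% parasitemia final) are added, and plates sit one parasite generation at 37 C in 5% CO2. Detection reagent is then added and luminescence measured.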
# Pf growth 96h: P. falciparum growth inhibition at 96 hours. P. falciparum luciferase reporter growth, 96 h. actives 6.9% (n = 320,000). Potency, µM (titrated, usually from 28.7 µM), for the others: at the top dose activity change, negative = inhibition, usual class: inhibitors. AID 504834; note: potency is the fitted concentration of half-maximal effect
#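 Plates of compound plus infected erythrocytes (2% hematocrit, 0.05% parasitemia final) incubate 96 hours, 37 C, 5% CO2. Detection reagent added; reduced luminescence from the parasites' luciferase reporter flags inhibition.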
# Active calls of the source: *; ? = inconclusive; . = no result given; ! = repeats disagree; [ ] = remark or other dose. Unless noted, calls come from the whole dose curve; as a rule, active = well fitted inhibition curve with a large enough effect; inconclusive = small, poorly fitted or top-dose-only effect, or another doubt; inactive = no such curve, though single readings can be large or run the other way. % is set by controls: 0 for no effect and ±100 for the full control effect.
SMILES,HCMV inh,HCV inhibitor,Pf growth 48h,Pf growth 96h
Cc1cc(=O)n2c(C(=O)Nc3ccc(C(=O)OC(C)C)cc3)c(C(=O)Nc3ccccc3)sc2n1,-67.4*,-28.8%,?,?
CCc1ccc2c(F)cccc2n1,-4.6,.,.,.
CCC(=O)Oc1ccc(C2Nc3ccccc3-c3nnc(SC)nc3O2)cc1 (stereo unspecified),-5.5,.,.,.
O=C(C1CCN(c2nc(-c3ccccc3)nc3c2CCC3)CC1)N1CCCC1,-6.8,11.2µM*,.,.
CCCOc1ccc(C(=O)OCC(=O)NCCc2ccc(OCC)c(OCC)c2)cc1OC,8.4,?,?,13.1µM*
COc1ccc(NC(=O)c2cc3c(s2)CCC(C)C3)cc1S(=O)(=O)N1CCOCC1 (stereo unspecified),-100.0*,?,?,7.38µM*
Cc1ccc(-c2nn3c(C)nnc3c3ccccc23)cc1S(=O)(=O)NC(C)c1ccccc1 (stereo unspecified),133.7,?,?,7.38µM*
CCCCn1c(=O)c2oc3ccccc3c2n(CC(=O)Nc2cc(C)ccc2C)c1=O,-0.1,.,.,.
O=C(/C=C/c1ccc(S(=O)(=O)N2CCOCC2)cc1)Nc1ccc(F)c(F)c1F,-38.1,?,.,.
O=C(CSc1nc2ccc([N+](=O)[O-])cc2[nH]1)NC1CCCCCC1,12.7,14.1µM*,23.0%,?
O=C(CN1C=NS(=O)(=O)c2ccccc21)Nc1ccc(Br)cc1,1.0,.,.,.
Cc1nc(SCC(=O)N2CC(=O)Nc3ccccc32)nc(C)c1C,-0.5,9.0%,4.6%,-27.6%
Cc1ccc2c(c1)-c1nc(-c3ccc4c(c3)NC(=O)CO4)cc(-c3ccc(F)cc3)c1CO2,-4.3,.,.,.
CN(C)C1=NC[C@H](Cc2ccccc2)N1CC1CCCC1,-19.9,?,?,?
COc1cc(/C=C2\CC/C(=C\c3cc(OC)c(O)c(OC)c3)C2=O)cc(OC)c1O,-97.5*,?,?,6.57µM*
COc1ccc(NC(=O)Cn2c(=O)n(CCC(=O)NCCc3ccc(OC)c(OC)c3)c(=O)c3ccccc32)cc1Cl,9.3,.,.,.
Cc1ccccc1-n1c(SCC(=O)c2c(N)n(C)c(=O)n(C)c2=O)nc2sc3c(c2c1=O)CCCC3,16.6,?,3.7µM*,0.928µM*
CCc1ccc(-n2nc3cc(C)c(NC(=O)c4cccc5ccccc45)cc3n2)cc1,15.8,.,.,.
CCCCCN1C(C(=O)c2ccccc2)=C(NC(=O)c2ccccc2Cl)c2ccccc2S1(=O)=O,-0.5,.,.,.
CN(C)S(=O)(=O)c1cccc(NC(=S)Nc2cccc3cnccc23)c1,-71.8*,-26.2%,6.57µM*,3.7µM*
CCOc1ccccc1CNC(=O)C1CCN(c2nc3ccccc3nc2C(F)(F)F)CC1,4.4,.,.,.
Cc1ccccc1Nc1nc(N)nc(COC(=O)c2ccc(O)cc2)n1,-6.4,-6.6%,?,2.62µM*
CC(c1ccccc1C(O)(c1ccccc1)c1ccccc1)N(C)C (stereo unspecified),-68.8*,6.3%,?,?
CCCCC1C2=C(CC(C)(C)CC2=O)OC2=C1C(=O)CC(C)(C)C2,-29.2,-18.8%,?,11.7µM*
